Among the test systems are SR leukemia; RPMI-8226 leukemia; OVCAR-8 ovarian; OVCAR-5 ovarian; OVCAR-4 ovarian; SK-OV-3 ovarian; IGROV1 ovarian; OVCAR-3 ovarian; HS 578T breast; NCI/ADR-RES ovarian; T-47D breast; BT-549 breast; MDA-MB-435 melanoma; SW-620 colon; MCF7 breast; HCT-116 colon; HCC-2998 colon; KM12 colon; MDA-MB-468 breast.
Assay in all cases: NCI-60 one-dose screen, 48 h (100 = growth as untreated, 0 = no growth, -100 = all killed)
Common to all, as to settings: 10 µM unless noted

The structures appear in SMILES notation. About 83,000 compounds went through this panel and 20% of them were active in at least one assay; those are over-represented in the sample as a whole.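 The endpoint reported here, percent growth, reads 100 for growth as untreated, 0 for no net growth and -100 for all cells dead.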 Values without a mark were called inactive. Calls of active or inactive are those of the source. How the source made its calls: active means growth percent below 10; inactive means the rest.

In the case of `Cc1ccccc1[C@H]1C(C(=O)c2ccc(Cl)cc2)C2(N[C@@H]1c1ccccc1)C(=O)Nc1ccc(Cl)cc12` (some centres not stated), the growth was -23.6% (active) in the test on SR leukemia; -11.8% (active) with RPMI-8226 leukemia; -69.2% (active) with OVCAR-8 ovarian; -55.8% (active) in the test on OVCAR-5 ovarian; 11.2% in the test with OVCAR-4 ovarian; 1.06% (active) with SK-OV-3 ovarian. The growth in the test with IGROV1 ovarian was 2.05% (active); in the test on OVCAR-3 ovarian it was -52.4% (active); with HS 578T breast, 6.9% (active); in the test on NCI/ADR-RES ovarian, -65.7% (active); with T-47D breast, 13%; in the test on BT-549 breast, -29.4% (active). Also, the growth with MDA-MB-435 melanoma was -35.4% (active); with SW-620 colon it was -9.32% (active); in the test on MCF7 breast, -22.3% (active); with HCT-116 colon, -84.6% (active); in the test on HCC-2998 colon it was -54.2% (active); with KM12 colon, -24.3% (active). The growth in the test on MDA-MB-468 breast is -19.1% (active).
Turning to `CCCCCCCCOc1cccc(S(=O)(=O)Nc2ccc(C)cc2C(=O)O)c1`, the growth in the test on SR leukemia was 90%; in the test on RPMI-8226 leukemia, 64.5%; with OVCAR-8 ovarian, 95.6%; in the test on OVCAR-5 ovarian, 114%; with OVCAR-4 ovarian, 90.1%; with SK-OV-3 ovarian, 108%. Further, the growth with IGROV1 ovarian is 99.7%; with OVCAR-3 ovarian, 102%; in the test on HS 578T breast, 106%; in the test on NCI/ADR-RES ovarian, 97.6%; with T-47D breast it was 105%; with BT-549 breast, 115%. Further, the growth in the test on MDA-MB-435 melanoma is 98.5%; in the test with SW-620 colon, 96.5%; in the test on MCF7 breast, 89.8%; with HCT-116 colon, 85.1%; in the test with HCC-2998 colon it was 119%; in the test with KM12 colon, 96.9%. The growth in the test with MDA-MB-468 breast is 81.8%.
Take `COc1ccc2c(c1)c(-c1cc3nc(-c4cn(C)c5ncccc45)cc(N)n3n1)cn2C`: the growth in the test on SR leukemia is -19.3% (active); with RPMI-8226 leukemia, -20.6% (active); in the test on OVCAR-8 ovarian it was -41.5% (active); in the test on OVCAR-5 ovarian, -7.9% (active); with OVCAR-4 ovarian, -5.11% (active); with SK-OV-3 ovarian, -57% (active). Besides, the growth with IGROV1 ovarian is -58.1% (active); in the test with OVCAR-3 ovarian, -12.4% (active); in the test with HS 578T breast, -26.8% (active); in the test on NCI/ADR-RES ovarian it was 9.49% (active); with T-47D breast it was -48.5% (active); in the test on BT-549 breast it was -84.7% (active). The growth is -62.4% (active) with MDA-MB-435 melanoma; -70.4% (active) in the test on SW-620 colon; -89% (active) in the test on HCT-116 colon; -100% (active) in the test on HCC-2998 colon; -69.3% (active) in the test with KM12 colon; -89.6% (active) in the test on MDA-MB-468 breast.
As for `COc1ccc2oc(=O)c(C3(C)NC(=O)c4c(/C=C/C(=O)OC(C)(C)C)cccc4N3)cc2c1` (configuration not stated), the growth with SR leukemia is 26.2%; in the test with RPMI-8226 leukemia it was 28.5%; in the test with OVCAR-8 ovarian it was 37.9%; in the test with OVCAR-5 ovarian, 60.9%; in the test on OVCAR-4 ovarian, 41.5%; in the test on SK-OV-3 ovarian, 51.2%. The growth in the test on IGROV1 ovarian is 41.6%; in the test with OVCAR-3 ovarian it was 55.4%; in the test on HS 578T breast, 60%; in the test with NCI/ADR-RES ovarian, 36.6%; in the test with T-47D breast, 6.58% (active); in the test on BT-549 breast, 3.69% (active). Also, the growth was 46.7% in the test on MDA-MB-435 melanoma; 63.8% in the test with SW-620 colon; 24.1% in the test with MCF7 breast; 30% with HCT-116 colon; 62.1% in the test on HCC-2998 colon; 47% with KM12 colon. The growth with MDA-MB-468 breast was 31.7%.
As to `CC(C)Sc1nc(NCCc2c[nH]c3ccccc23)c(C#N)c(-c2ccccc2)n1`, the growth in the test on SR leukemia was -17.2% (active); with RPMI-8226 leukemia it was 7.27% (active); in the test with OVCAR-8 ovarian, 38%; with OVCAR-5 ovarian, 68.7%; in the test with OVCAR-4 ovarian it was 53.6%; with SK-OV-3 ovarian, 70.2%. For the same compound, the growth in the test on IGROV1 ovarian is 87.8%; in the test on OVCAR-3 ovarian it was 44.4%; in the test on HS 578T breast, 8.79% (active); with NCI/ADR-RES ovarian it was 15.1%; with T-47D breast it was -9.65% (active); with BT-549 breast it was 55.1%. Moreover, the growth with MDA-MB-435 melanoma was 48.1%; with SW-620 colon it was -11.6% (active); with MCF7 breast, -22.5% (active); in the test on HCT-116 colon, 0.232% (active); in the test with HCC-2998 colon, 4.86% (active); with KM12 colon it was 6.51% (active). For the same compound, in the test on MDA-MB-468 breast, the growth was -4.09% (active).
On to `CCCn1cc(-c2nc(Nc3ccc(C(=O)NCCCCNc4cccc5c4C(=O)N(C4CCC(=O)NC4=O)C5=O)cc3)nc3[nH]ccc23)cn1` (configuration not stated), for which the growth is 25.1% with SR leukemia; 17.5% with RPMI-8226 leukemia; 6.6% (active) in the test on OVCAR-8 ovarian; 54.2% in the test with OVCAR-5 ovarian; 9.82% (active) in the test on OVCAR-4 ovarian; 24.8% in the test with SK-OV-3 ovarian. Also, the growth with IGROV1 ovarian was 7.36% (active); in the test with OVCAR-3 ovarian, 36.3%; with HS 578T breast, 6.24% (active); in the test with NCI/ADR-RES ovarian it was 95.6%; with T-47D breast, -11% (active); in the test on BT-549 breast it was -36.1% (active). The growth is 34.2% in the test on MDA-MB-435 melanoma; 9.12% (active) in the test with SW-620 colon; 72.3% in the test on HCT-116 colon; 5.84% (active) in the test with HCC-2998 colon; 6.05% (active) in the test with KM12 colon.
As to `Cc1nc(Nc2ncc(C(=O)Nc3c(C)cccc3Cl)s2)cc(N2CCN(CCCNC(=O)COc3ccc(C4CCC(=O)NC4=O)cc3)CC2)n1` (configuration not stated), the growth in the test with SR leukemia was 20%; in the test on RPMI-8226 leukemia it was 76.4%; with OVCAR-8 ovarian it was 34%; in the test on OVCAR-5 ovarian, 26.3%; in the test with OVCAR-4 ovarian, 85.8%; with SK-OV-3 ovarian, -17.9% (active). Moreover, the growth was -45.2% (active) with IGROV1 ovarian; 72% in the test on OVCAR-3 ovarian; -16% (active) in the test on HS 578T breast; 106% with NCI/ADR-RES ovarian; 64.1% with T-47D breast; 68.5% in the test on BT-549 breast. For the same compound, the growth in the test with MDA-MB-435 melanoma is 81%; with SW-620 colon, 118%; in the test on HCT-116 colon, 42.2%; in the test on HCC-2998 colon it was 114%; with KM12 colon it was 82%; with MDA-MB-468 breast, -23.4% (active).
Consider `Cn1cc(-c2cc(N)n3nc(-c4c[nH]c5ccccc45)cc3n2)c2cc(Br)cnc21`, for which the growth was -29.5% (active) with SR leukemia; -14.8% (active) in the test on RPMI-8226 leukemia; -22.6% (active) with OVCAR-8 ovarian; -77.6% (active) with OVCAR-5 ovarian; 5.89% (active) in the test with OVCAR-4 ovarian; -34.6% (active) in the test on SK-OV-3 ovarian. Moreover, the growth in the test on IGROV1 ovarian was -41.9% (active); with OVCAR-3 ovarian, -66% (active); with HS 578T breast it was -17.5% (active); in the test on NCI/ADR-RES ovarian, -44.6% (active); in the test on T-47D breast, -56% (active); in the test on BT-549 breast, -87.8% (active). Besides, the growth is -79.3% (active) in the test with MDA-MB-435 melanoma; -69.1% (active) in the test with SW-620 colon; -90.7% (active) in the test with HCT-116 colon; -94.3% (active) in the test on HCC-2998 colon; -60.9% (active) in the test on KM12 colon; -88.5% (active) with MDA-MB-468 breast.

(Values after PubChem BioAssay (NCI).)
